Values without a mark were called inactive.
Tests used:
Test in all cases: log2 ratio of Biotin-Ahx-Ub-VS probe labelling (fragment/DMSO); higher = less target engagement (more negative = stronger competition), active = hit call of the paper (q ≤ 0.05, log2 ratio ≤ -1)
Details in all cases: compound concentration: 200 uM; treatment time: 3 h
UniProt O00507 = target: UniProt O00507
Procedure, shortened: (§1)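 Labelled DUBs were enriched with NeutrAvidin, digested with LysC and trypsin, and run by diaPASEF LC-MS/MS. The labelling used Biotin-Ahx-Ub-VS at 0.5 µM final for 1 h on HEK293T lysate (495 µg per sample) previously treated in triplicate with fragment at 200 µM or vehicle for 3 h. Values are average log2 fragment/vehicle ratios by unpaired t-test on global-median-normalised Spectronaut quantities of proteins with ≥2 unique peptides.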

UniProt P51784 = target: UniProt P51784
Procedure, shortened: as §1

UniProt Q5T2D3 = target: T1, UniProt Q5T2D3
T1 sequence (whole entry): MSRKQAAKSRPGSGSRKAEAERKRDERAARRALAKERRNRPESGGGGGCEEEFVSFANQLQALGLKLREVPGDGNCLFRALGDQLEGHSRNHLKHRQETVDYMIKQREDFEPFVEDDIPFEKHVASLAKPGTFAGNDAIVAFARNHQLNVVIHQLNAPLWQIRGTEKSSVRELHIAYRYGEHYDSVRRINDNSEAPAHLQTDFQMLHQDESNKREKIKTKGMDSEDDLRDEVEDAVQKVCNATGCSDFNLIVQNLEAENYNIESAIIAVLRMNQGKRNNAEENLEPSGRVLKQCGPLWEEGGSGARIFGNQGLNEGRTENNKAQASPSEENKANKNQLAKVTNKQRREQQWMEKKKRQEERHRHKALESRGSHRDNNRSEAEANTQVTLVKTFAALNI
Procedure, shortened: as §1

UniProt Q8TE49 = target: T2, UniProt Q8TE49
T2 sequence (whole entry): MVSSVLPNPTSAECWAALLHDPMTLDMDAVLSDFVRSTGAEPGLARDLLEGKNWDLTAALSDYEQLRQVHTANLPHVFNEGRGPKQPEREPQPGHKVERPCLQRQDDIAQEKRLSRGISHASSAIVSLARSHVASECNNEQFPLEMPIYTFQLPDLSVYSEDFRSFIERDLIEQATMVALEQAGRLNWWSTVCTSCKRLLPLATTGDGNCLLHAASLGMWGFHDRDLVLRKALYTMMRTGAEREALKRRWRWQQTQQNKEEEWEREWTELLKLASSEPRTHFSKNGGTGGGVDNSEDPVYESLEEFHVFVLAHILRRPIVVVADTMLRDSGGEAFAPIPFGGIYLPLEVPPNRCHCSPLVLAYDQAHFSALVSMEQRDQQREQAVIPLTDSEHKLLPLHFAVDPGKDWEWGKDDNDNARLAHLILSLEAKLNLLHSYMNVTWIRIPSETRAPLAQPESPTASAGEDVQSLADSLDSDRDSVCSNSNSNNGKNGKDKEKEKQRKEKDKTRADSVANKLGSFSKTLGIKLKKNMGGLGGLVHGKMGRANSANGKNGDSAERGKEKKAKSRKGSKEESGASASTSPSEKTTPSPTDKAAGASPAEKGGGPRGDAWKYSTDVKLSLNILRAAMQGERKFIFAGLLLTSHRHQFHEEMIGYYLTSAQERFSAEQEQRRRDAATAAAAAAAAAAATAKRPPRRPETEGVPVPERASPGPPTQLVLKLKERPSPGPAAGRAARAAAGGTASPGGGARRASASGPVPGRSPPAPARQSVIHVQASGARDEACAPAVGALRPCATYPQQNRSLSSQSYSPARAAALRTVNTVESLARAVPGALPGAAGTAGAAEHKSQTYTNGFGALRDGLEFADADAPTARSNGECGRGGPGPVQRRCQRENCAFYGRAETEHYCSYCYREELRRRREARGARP
Procedure, shortened: as §1

UniProt Q9P2H5 = target: T3, UniProt Q9P2H5
T3 sequence (whole entry): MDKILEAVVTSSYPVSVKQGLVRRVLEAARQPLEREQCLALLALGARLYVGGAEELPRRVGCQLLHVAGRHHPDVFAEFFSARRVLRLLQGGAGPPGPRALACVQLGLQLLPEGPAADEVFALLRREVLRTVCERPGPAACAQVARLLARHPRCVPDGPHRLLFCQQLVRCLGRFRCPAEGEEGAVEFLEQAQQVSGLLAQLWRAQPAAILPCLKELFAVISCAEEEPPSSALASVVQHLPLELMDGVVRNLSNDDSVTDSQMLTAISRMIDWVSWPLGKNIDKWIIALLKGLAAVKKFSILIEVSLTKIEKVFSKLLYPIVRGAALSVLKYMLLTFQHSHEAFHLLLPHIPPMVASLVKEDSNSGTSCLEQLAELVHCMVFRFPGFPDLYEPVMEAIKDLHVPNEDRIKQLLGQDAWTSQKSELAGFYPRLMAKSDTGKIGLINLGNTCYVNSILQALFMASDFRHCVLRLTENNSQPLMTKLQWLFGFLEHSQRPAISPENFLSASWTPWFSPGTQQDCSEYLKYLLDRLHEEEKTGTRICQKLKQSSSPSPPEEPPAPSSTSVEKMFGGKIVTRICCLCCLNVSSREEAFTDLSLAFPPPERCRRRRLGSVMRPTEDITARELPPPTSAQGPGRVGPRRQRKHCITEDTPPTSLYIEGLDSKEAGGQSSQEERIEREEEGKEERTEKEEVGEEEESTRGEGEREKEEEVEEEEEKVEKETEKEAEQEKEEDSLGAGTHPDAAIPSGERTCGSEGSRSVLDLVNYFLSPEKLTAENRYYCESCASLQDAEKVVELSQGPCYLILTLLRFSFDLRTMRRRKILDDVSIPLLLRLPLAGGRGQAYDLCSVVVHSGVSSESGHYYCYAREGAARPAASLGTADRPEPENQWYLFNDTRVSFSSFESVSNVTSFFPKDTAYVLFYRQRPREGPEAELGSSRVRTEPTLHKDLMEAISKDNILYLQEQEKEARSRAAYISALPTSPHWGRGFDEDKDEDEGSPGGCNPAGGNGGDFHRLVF
Procedure, shortened: as §1

UniProt Q9UGI0 = target: T4, UniProt Q9UGI0
T4 sequence (whole entry): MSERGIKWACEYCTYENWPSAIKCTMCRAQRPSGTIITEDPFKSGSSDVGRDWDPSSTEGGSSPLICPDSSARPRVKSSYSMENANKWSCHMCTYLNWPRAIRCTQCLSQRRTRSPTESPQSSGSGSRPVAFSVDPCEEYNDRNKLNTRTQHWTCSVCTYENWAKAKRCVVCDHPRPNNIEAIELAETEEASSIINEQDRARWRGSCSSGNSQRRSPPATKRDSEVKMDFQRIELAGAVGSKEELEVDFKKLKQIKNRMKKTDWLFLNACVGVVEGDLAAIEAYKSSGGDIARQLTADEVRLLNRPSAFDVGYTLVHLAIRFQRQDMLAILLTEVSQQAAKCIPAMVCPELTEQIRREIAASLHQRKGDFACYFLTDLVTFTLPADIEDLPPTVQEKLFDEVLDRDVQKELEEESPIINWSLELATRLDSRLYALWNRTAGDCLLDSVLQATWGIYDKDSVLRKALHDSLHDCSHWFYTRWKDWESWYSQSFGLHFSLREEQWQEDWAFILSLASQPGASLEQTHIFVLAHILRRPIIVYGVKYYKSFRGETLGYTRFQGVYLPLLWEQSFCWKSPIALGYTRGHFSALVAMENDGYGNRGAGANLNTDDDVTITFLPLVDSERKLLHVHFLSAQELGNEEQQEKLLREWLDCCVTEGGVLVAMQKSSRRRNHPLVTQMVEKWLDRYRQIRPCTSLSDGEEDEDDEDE
Procedure, shortened: as §1

YOD1 = target: T5, YOD1 (UniProt Q5VVQ6)
T5 sequence (whole entry): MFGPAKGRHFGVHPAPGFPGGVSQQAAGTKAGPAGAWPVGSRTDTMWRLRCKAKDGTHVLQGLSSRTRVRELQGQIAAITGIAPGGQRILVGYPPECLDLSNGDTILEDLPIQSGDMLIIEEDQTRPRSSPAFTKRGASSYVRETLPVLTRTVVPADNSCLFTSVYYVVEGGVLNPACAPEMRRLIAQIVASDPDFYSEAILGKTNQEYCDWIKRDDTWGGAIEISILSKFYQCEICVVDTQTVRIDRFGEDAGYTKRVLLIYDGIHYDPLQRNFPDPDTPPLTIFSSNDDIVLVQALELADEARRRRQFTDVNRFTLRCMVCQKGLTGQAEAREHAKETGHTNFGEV
Procedure, shortened: as §1

Chain of UniProt P51784 (P51784 whole entry): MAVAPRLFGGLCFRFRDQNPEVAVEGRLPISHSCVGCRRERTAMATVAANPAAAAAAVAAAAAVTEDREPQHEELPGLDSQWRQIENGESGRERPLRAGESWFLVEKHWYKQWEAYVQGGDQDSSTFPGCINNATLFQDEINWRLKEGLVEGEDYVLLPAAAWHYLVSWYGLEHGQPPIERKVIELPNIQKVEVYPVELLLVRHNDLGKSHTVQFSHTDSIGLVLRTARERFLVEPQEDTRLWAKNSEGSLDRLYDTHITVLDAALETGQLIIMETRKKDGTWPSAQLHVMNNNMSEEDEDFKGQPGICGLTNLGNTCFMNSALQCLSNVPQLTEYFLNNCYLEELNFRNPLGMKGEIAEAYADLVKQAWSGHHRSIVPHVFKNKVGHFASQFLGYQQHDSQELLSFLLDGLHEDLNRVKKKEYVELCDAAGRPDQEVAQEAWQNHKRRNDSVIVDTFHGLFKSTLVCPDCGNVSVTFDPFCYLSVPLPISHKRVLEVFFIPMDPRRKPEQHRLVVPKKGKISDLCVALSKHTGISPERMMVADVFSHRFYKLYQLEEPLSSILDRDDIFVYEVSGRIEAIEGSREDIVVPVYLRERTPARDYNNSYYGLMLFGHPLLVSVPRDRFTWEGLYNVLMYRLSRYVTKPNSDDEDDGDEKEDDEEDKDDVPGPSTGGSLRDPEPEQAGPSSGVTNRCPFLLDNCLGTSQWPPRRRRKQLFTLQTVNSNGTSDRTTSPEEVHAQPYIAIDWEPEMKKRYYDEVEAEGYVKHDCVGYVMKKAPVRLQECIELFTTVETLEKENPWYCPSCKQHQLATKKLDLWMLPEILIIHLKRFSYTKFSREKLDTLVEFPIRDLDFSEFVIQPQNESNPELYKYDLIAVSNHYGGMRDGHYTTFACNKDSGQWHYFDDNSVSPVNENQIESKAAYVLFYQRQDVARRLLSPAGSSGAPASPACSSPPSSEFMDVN
Chain of UniProt O00507 (O00507 whole entry, the tested form may be a part): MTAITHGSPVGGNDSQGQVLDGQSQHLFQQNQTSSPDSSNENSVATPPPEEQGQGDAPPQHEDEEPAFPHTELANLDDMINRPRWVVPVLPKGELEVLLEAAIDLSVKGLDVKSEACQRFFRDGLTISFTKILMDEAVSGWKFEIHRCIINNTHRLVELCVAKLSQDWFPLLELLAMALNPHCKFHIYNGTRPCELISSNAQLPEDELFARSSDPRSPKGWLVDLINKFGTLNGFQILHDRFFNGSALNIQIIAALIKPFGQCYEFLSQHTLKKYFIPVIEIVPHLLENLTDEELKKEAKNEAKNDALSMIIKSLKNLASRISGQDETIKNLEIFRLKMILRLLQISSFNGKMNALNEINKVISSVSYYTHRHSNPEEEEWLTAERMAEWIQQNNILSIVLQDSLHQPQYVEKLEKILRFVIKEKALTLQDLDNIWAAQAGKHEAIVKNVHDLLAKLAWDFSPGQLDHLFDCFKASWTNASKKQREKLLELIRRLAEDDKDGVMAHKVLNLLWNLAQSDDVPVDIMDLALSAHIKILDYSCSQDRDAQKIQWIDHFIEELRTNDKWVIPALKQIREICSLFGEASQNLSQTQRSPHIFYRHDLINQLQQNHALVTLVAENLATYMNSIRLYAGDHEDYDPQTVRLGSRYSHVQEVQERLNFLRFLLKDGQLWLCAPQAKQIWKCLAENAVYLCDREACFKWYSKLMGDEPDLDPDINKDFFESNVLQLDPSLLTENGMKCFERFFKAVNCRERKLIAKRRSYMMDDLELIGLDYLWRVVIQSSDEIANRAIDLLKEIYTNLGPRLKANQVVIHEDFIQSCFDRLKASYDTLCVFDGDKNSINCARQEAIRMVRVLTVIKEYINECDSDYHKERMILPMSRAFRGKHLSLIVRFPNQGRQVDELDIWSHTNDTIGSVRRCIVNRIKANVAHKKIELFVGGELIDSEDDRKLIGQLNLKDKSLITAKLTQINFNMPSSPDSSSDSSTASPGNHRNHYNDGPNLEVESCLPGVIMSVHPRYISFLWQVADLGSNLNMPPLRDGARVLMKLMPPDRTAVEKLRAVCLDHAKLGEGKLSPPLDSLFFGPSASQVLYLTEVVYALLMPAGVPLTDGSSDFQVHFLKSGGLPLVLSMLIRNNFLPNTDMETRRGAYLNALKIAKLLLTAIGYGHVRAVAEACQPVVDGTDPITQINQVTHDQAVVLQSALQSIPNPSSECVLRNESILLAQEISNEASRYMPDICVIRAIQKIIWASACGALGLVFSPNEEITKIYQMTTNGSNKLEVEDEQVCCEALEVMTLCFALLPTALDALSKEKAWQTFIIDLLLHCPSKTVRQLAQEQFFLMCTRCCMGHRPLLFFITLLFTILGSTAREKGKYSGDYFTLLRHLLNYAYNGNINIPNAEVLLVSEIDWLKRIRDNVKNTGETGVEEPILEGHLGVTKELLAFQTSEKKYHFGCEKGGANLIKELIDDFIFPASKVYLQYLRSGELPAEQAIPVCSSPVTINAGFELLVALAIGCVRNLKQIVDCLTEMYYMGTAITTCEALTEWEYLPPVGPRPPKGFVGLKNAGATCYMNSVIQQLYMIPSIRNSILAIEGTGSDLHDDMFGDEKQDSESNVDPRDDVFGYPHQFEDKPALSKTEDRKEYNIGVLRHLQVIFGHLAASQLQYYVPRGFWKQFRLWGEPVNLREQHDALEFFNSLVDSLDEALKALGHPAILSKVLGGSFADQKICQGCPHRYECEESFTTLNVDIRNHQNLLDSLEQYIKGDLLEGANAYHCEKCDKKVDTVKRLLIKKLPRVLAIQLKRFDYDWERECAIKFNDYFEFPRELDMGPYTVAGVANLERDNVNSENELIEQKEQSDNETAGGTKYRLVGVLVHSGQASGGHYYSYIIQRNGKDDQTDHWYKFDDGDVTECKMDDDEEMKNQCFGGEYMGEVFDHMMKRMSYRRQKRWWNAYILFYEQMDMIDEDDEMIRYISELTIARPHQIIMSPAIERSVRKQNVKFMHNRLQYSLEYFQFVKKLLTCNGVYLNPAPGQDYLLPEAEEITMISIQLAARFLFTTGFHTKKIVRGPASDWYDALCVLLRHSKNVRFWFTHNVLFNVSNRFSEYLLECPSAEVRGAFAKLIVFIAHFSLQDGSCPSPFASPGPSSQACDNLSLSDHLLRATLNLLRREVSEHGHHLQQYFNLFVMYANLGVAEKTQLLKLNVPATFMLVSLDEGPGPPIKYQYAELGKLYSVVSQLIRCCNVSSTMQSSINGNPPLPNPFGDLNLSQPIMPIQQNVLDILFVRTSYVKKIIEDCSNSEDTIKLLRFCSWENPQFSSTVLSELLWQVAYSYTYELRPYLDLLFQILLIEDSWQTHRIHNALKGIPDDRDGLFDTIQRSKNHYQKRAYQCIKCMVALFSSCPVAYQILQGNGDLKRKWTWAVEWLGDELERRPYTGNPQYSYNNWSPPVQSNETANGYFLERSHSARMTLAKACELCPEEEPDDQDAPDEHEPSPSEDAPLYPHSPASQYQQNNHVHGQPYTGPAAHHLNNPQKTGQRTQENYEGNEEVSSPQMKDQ

Compound	log2 ratio of Biotin-Ahx-Ub-VS probe labelling (UniProt O00507)	log2 ratio of Biotin-Ahx-Ub-VS probe labelling (UniProt P51784)	log2 ratio of Biotin-Ahx-Ub-VS probe labelling (UniProt Q5T2D3)	log2 ratio of Biotin-Ahx-Ub-VS probe labelling (UniProt Q8TE49)	log2 ratio of Biotin-Ahx-Ub-VS probe labelling (UniProt Q9P2H5)	log2 ratio of Biotin-Ahx-Ub-VS probe labelling (UniProt Q9UGI0)	log2 ratio of Biotin-Ahx-Ub-VS probe labelling (YOD1)
CN1c2ccccc2C(NC(=O)CCl)CS1(=O)=O (stereo not drawn)	-0.0151	-0.0186	-0.275	-2.63 (active)	-0.164	-0.46	-0.0718
O=C(CCl)Nc1cccc(NC(=O)c2ccccc2)c1	0.236	0.295	0.263	-0.0536	-0.23	0.0168	0.288
O=C(CCl)N1CCC(OCc2ccccc2F)CC1	-0.226	0.146	-0.173	-0.355	0.097	-0.394	0.135
CCCn1nccc1NC(=O)CCl	-0.381	-0.0768	-0.0284	-1.02 (active)	-0.452	-0.251	-0.159
Cl.O=C(CCl)N1CC(c2ccc(Br)cn2)C1	-0.573	-0.0636	-0.282	-0.974	-0.175	-0.897	-0.229
O=C(CCl)N1CCC(c2noc3cc(F)ccc23)CC1	-0.609	0.00105	-0.212	-0.807	-0.0991	-1.02 (active)	-0.0109
CC(C)n1nccc1NC(=O)CCl	-0.0553	0.033	-0.201	-1.34 (active)	-0.152	-0.9	0.0661
O=C(CCl)N1CCCN(C(=O)c2ccc(Cl)cc2)CC1	-0.381	-0.139	-0.134	-0.265	-0.166	-0.84	-0.417
CNC(=O)C1(NC(=O)CCl)CCCCC1	0.215	0.188	-0.364	-0.591	-0.0698	0.0155	-0.0513
Cc1nc(CC2CCN(C(=O)CCl)CC2)no1	-0.771	-0.658	-0.786	-1.04 (active)	-0.59	-0.834	-0.679
Cl.O=C(CCl)NCCc1ncc(F)cc1F	0.000732	-0.132	-0.431	-0.85	-0.675	-0.786	-0.195
O=C(CCl)N1CCC(C(=O)N2CCCC2)CC1	-0.126	-0.2	-0.068	-0.199	-0.139	0.0373	0.122
Cl.Cn1cnc2cc(CNC(=O)CCl)ccc21	0.245	-0.209	-0.0728	-0.354	-0.126	-0.308	0.0476
O=C(CCl)NC1CCCCNC1=O (stereo not drawn)	-0.323	-0.117	-0.329	-0.574	-0.277	-0.309	-0.218
O=C(CCl)N1CCCC2CCCCC21 (stereo not drawn)	-0.0343	0.035	-0.0557	-0.126	-0.193	-0.134	0.0864
CC(O)CC1CCN(C(=O)CCl)CC1 (stereo not drawn)	0.0435	-0.0578	-0.0758	-0.714	0.0392	0.164	-0.124
O=C(CCl)N1CCCCC12CCOCC2	-0.561	-0.343	-0.414	-0.444	-0.444	-0.517	-0.518
CCN(Cc1ccc(C#N)cc1F)C(=O)CCl	-0.396	-0.331	-0.313	-0.525	-0.207	-1.27 (active)	-0.251
Cl.O=C(CCl)N1CCN(Cc2ccccc2)CC1	-0.496	0.0203	-0.213	-0.391	0.0502	-0.536	-0.381
